Records with an inconclusive call do not appear. Calls of active or inactive are those of the source. Unless noted, the call rests on the fitted dose curve; in most records, active means well fitted curve in the direction sought with a large enough effect; inconclusive means small, poorly fitted or top-dose-only effect, or another doubt; inactive means no such curve, though single readings can be large; an effect the other way counts as inactive or inconclusive.
How the values were obtained:
[1] = Cell Viability qHTS for small molecule stabilizers of the endoplasmic reticulum resident proteome (AID 1508629); conditions: cell viability counter-screen, 100 nM thapsigargin for final 4 h;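 further: compound exposure about 46 h in total before the viability read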; further: potency means the concentration at half of the fitted maximal effect;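 on max response: human SH-SY5Y neuroblastoma cells carrying the GLuc-SERCaMP reporter; on the % scale 0 is the no-effect control and ±100 the full control effect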
[2] = molecular target: Cytochrome P450 2C9 (Homo sapiens) (UniProt P11712); assay: Cytochrome P450 family 2 subfamily C member 9 (CYP2C9) small molecule antagonists: luciferase biochemical (cell-free) qHTS assay (AID 1645842; active means well fitted curve in the direction sought with a large enough effect in the repeat runs; an effect the other way counts as inactive or inconclusive; further: nearly all actives have a fitted effect of over 55% in size; further: potency means the concentration at half of the fitted maximal effect; on activity change, negative = inhibition: on the % scale 0 is the no-effect control and ±100 the full control effect); conditions: P450-Glo CYP2C9 enzyme assay, luciferin luminescence; series mostly up to 57.4 µM
Outline: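 P450-Glo CYP2C9 system: proluciferin substrate with enzyme in mix containing 0.4% BSA, 10 min at room temperature, then NADPH regeneration solution added and incubated 1 h at 37C. Detection reagent stopped reaction; luminescence read after 20 min as RLU.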

Papain (Carica papaya) = Papain (Carica papaya) (UniProt P00784); assay: Primary qHTS assay for inhibitors of the protease papain (AID 1645873); conditions: papain Z-FR-AMC cleavage, AMC fluorescence; series mostly up to 49.8 µM;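 further: papain turnover of Z-FR-AMC read as the AMC fluorescence gain over 10 min; on the % scale 0 is the no-effect control and ±100 the full control effect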
[3] = Primary qHTS for inhibitors of nuclear receptor binding SET domain protein 2 (NSD2) in an isogenic RCH-ACV NSD2 p.E1099K mutant (9B) (AID 1645876); conditions: RCH-ACV NSD2 E1099K (9B) viability, CellTiter-Glo, 72 h; series mostly up to 44.9 µM; further: nearly all actives have a fitted effect of over 70% in size; further: potency means the concentration at half of the fitted maximal effect
[4] = Primary qHTS for inhibitors of nuclear receptor binding SET domain protein 2 (NSD2) in an RCH-ACV wild type WT cells (2C) (AID 1645877); conditions: RCH-ACV (leukaemia line) NSD2 WT (2C) viability, CellTiter-Glo, 72 h; series mostly up to 44.9 µM; further: nearly all actives have a fitted effect of over 70% in size; further: potency means the concentration at half of the fitted maximal effect
[5] = Primary qHTS for small molecule stabilizers of the endoplasmic reticulum resident proteome: Secreted ER Calcium Modulated Protein (SERCaMP) assay (AID 1508630); conditions: SH-SY5Y GLuc-SERCaMP (Gaussia luciferase released on ER calcium loss) secretion, thapsigargin, luminescence; series mostly up to 38.4 µM; further: potency means the concentration at half of the fitted maximal effect; on activity change, negative = inhibition: on the % scale 0 is the no-effect control and ±100 the full control effect
Outline: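 The SH-SY5Y reporter protocol was run at 3 concentrations up to 38.3 uM (primary) or 11 concentrations (follow-up): 16 h compound, 100 nM thapsigargin for 4 h, then extracellular luciferase luminescence.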

[6] = A High-Content qHTS Against Drug Library for the Identification of Small Molecules that Inhibit DYT1 Early Onset Primary Dystonia-Associated Cell Pathology (AID 1645839; calls by dose curve; further: potency means the concentration at half of the fitted maximal effect); conditions: HEK293 Flp-In EGFP-delE TorsinA, punctate imaging, 48 h; series mostly up to 46.1 µM
Outline: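 High-content imaging quantified EGFP-TorsinA mislocalization in HEK293-derived cells inducibly expressing DYT1 mutant torsinA, after 48 h exposure to compound given together with tetracycline induction. Cell count served as a toxicity channel alongside %pathology.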

[7] = molecular target: Cytochrome P450 2D6 (Homo sapiens) (UniProt P10635); assay: Cytochrome P450 family 2 subfamily D member 6 (CYP2D6) small molecule antagonists: luciferase biochemical (cell-free) qHTS assay (AID 1645840; active means well fitted curve in the direction sought with a large enough effect in the repeat runs; an effect the other way counts as inactive or inconclusive; further: nearly all actives have a fitted effect of over 55% in size; further: potency means the concentration at half of the fitted maximal effect); conditions: P450-Glo CYP2D6 enzyme, luciferin luminescence, 1 h; series mostly up to 57.4 µM
Outline: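 P450-Glo CYP2D6 system: proluciferin substrate converted by enzyme to luciferin, read by luminescence proportional to activity. Enzyme-substrate mix with compound 10 min at room temperature, then NADPH regeneration 1 h before detection reagent.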

[8] = molecular target: N-terminal Xaa-Pro-Lys N-methyltransferase 1 (Homo sapiens) (UniProt Q9BV86); assay: Confirmatory qHTS for Inhibitors of N-terminal methyltransferase 1 (NTMT1): MTaseGlo Assay (AID 1645874); conditions: NTMT1 enzyme, MTase-Glo SAH luminescence; series mostly up to 100 µM; further: nearly all actives have a fitted effect of over 65% in size; further: potency means the concentration at half of the fitted maximal effect;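 on activity change, negative = inhibition: luminescence from SAH made as NTMT1 methylates SPKRIA peptide using SAM; 0% = DMSO control and -100% = no-enzyme control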
Outline: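 SPKRIA peptide at 1 uM was methylated by 125 nM NTMT1 using 100 uM SAM over 30 min at room temperature, following a 15 min compound preincubation. Product SAH was detected luminescently.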

[9] = molecular target: Cytochrome P450 3A4 (Homo sapiens) (UniProt P08684); assay: Cytochrome P450 family 3 subfamily A member 4 (CYP3A4) small molecule antagonists: luciferase qHTS assay (AID 1645841; active means well fitted curve in the direction sought with a large enough effect in the repeat runs; an effect the other way counts as inactive or inconclusive; further: nearly all actives have a fitted effect of over 45% in size); conditions: P450-Glo CYP3A4 enzyme assay, luciferin luminescence; series mostly up to 57.4 µM
Outline: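 Luminescent CYP3A4 activity readout: compounds plus enzyme-substrate mix 10 min at room temperature, reaction started with NADPH regenerating system for 1 h, stopped with detection reagent, read after 20 min. Ketoconazole served as control.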

Chain of N-terminal Xaa-Pro-Lys N-methyltransferase 1 (Homo sapiens) (Q9BV86 whole entry, looked up): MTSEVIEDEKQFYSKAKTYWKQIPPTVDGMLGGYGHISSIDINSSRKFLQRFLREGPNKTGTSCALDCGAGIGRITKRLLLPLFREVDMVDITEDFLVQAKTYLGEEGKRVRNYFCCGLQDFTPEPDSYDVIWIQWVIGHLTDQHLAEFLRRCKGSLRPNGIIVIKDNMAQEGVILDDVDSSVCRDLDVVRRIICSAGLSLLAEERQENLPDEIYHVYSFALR
Chain of Cytochrome P450 3A4 (Homo sapiens) (P08684 whole entry, looked up): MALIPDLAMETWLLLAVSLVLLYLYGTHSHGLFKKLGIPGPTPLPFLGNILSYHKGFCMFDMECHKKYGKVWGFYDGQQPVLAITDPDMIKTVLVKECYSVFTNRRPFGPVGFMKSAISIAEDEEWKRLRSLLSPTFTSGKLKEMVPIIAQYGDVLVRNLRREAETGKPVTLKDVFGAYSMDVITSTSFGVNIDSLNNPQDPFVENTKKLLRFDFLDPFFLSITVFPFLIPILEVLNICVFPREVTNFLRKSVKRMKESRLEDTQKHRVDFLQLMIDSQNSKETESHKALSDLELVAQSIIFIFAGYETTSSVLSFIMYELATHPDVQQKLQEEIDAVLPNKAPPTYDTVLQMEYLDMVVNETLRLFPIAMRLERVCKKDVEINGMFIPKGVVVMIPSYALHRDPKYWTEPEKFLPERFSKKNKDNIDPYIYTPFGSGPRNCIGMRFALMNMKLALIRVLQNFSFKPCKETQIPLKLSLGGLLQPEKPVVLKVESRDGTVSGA
Chain of Cytochrome P450 2C9 (Homo sapiens) (P11712 whole entry, looked up): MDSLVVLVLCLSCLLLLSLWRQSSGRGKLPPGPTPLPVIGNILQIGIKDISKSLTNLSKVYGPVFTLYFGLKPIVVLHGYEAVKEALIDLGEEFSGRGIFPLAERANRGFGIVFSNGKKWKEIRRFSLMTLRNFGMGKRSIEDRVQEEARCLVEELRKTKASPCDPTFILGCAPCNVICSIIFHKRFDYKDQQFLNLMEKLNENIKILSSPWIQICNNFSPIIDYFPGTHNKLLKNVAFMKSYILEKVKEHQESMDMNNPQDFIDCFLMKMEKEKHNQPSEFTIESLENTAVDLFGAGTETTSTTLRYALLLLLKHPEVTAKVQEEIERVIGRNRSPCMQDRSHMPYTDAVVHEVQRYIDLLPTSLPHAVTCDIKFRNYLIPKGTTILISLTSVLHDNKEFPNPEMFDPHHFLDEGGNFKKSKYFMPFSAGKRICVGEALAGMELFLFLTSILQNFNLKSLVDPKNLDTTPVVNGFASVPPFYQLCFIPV
Chain of Cytochrome P450 2D6 (Homo sapiens) (P10635 whole entry, looked up): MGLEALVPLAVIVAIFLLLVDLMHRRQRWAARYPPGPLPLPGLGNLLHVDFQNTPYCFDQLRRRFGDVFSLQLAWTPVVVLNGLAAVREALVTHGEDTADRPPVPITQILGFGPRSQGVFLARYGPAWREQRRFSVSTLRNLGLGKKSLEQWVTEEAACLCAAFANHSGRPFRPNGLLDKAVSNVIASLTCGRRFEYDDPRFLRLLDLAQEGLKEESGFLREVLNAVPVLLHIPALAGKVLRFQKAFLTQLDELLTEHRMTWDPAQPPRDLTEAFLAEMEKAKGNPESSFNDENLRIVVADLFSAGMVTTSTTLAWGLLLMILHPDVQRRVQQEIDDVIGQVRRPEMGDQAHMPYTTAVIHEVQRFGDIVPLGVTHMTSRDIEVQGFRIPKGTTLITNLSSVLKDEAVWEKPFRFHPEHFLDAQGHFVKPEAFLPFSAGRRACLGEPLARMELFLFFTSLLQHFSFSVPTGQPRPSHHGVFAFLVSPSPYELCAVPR
Chain of Papain (Carica papaya) (P00784 whole entry, looked up, the tested form may be a part): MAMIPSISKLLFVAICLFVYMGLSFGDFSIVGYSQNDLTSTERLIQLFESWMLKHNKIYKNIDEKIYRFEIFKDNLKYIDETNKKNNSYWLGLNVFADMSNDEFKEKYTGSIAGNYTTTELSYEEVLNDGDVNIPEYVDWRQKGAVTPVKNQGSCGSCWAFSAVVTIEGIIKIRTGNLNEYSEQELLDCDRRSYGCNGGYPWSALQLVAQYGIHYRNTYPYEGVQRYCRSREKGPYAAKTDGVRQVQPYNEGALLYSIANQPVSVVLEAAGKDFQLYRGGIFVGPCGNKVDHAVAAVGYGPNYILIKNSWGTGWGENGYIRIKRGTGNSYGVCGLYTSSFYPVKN

Oc1ccc(O)cc1
active: Potency [3] 11.9 µM | Potency [4] 15 µM
inactive: max response [1] -23.4% | Potency [2] | Potency (Papain (Carica papaya))

NC[C@H]1O[C@H](O[C@H]2[C@H](O[C@@H]3O[C@H](CO)[C@@H](O)[C@H]3O)C(O)[C@H](N)C[C@@H]2N)[C@H](N)[C@@H](O)[C@@H]1O (stereo partly drawn)
inactive: activity change, negative = inhibition [5] -22.5% [at 7.35 µM] | % pathology change, negative = correction [6] 1.85% [at 9.22 µM] | activity change, negative = inhibition [7] 6.46% [at 11.5 µM] | activity change, negative = inhibition [2] 8.72% [at 11.5 µM]

O=C1OC2(c3ccc(O)cc3Oc3cc(O)ccc32)c2ccccc21
active: Potency [6] 7.08 µM
inactive: Potency [5] | Potency [7] | Potency [2]

C[C@]12CC[C@@H]3c4ccc(O)cc4CC[C@H]3[C@@H]1C[C@@H](O)[C@@H]2O
inactive: Potency [5] | Potency [6] | Potency [7] | Potency [2] | Potency [8] | Potency [3]

Nc1nc2ncc(CNc3ccc(C(=O)N[C@@H](CCC(=O)O)C(=O)O)cc3)nc2c(=O)[nH]1
inactive: max response [1] 22.5% | Potency [6] | Potency [7] | Potency [2] | Potency [3] | Potency [4]

COC1=CC(=O)C[C@@H](C)[C@]12Oc1c(Cl)c(OC)cc(OC)c1C2=O
inactive: Potency [5] | Potency [6] | Potency [7] | Potency [2]

Nc1ccn([C@@H]2O[C@H](CO)[C@@H](O)C2(F)F)c(=O)n1
inactive: Potency [5] | Potency [6] | Potency [7] | outcome [9] | Potency [2]

CNCCC(Oc1ccccc1C)c1ccccc1 (stereo not drawn)
inactive: Potency [5]

Nc1ccc(C(=O)O)cc1
inactive: Potency [5] | Potency [6] | Potency [7] | Potency [2] | Potency [3] | Potency [4]

O=C1c2ccccc2C(=O)C1c1ccccc1
inactive: Potency [5] | Potency [6] | Potency [7] | Potency [2] | Potency [3] | Potency [4]

CCCCN1CCCC1C(=O)Nc1c(C)cc(C)cc1C (stereo not drawn)
active: Potency [7] 3.89 µM
inactive: Potency [5] | Potency [6] | Potency [2]

CN1CCCC(CC2c3ccccc3Sc3ccccc32)C1 (stereo not drawn)
inactive: max response [1] -16.7% | Potency [2]
active: Potency [7] 0.0692 µM | Potency [4] 18.8 µM

CO/N=C1\CN(c2nc3c(cc2F)c(=O)c(C(=O)O)cn3C2CC2)CC1CN (stereo not drawn)
inactive: Potency [5] | Potency [6] | Potency [7] | Potency [2]

CCCCCCCCCCCCCCCCCC(=O)OCC(O)CO (stereo not drawn)
inactive: max response [1] 15.4% | Potency [6] | Potency [7] | Potency [2] | Potency [3] | Potency [4]

CN1CCC[C@@H]1c1cccnc1
inactive: Potency [5] | Potency [6] | Potency [7] | outcome [9] | Potency [3] | Potency [4]

Cc1c(C)n(Cc2ccccc2)c2ccc(C(=O)OCCN(C)C)cc12
inactive: Potency [5]
active: Potency [6] 11.2 µM | Potency [7] 13.8 µM | Potency [2] 12.3 µM | Potency [8] 5.78 µM | Potency [3] 10.6 µM | Potency [4] 9.44 µM

CN(C/C=C/c1ccccc1)Cc1cccc2ccccc12
inactive: Potency [5] | Potency [6] | outcome [9]
active: Potency [7] 0.347 µM

CCN1CCN(c2cc3c(cc2F)c(=O)c(C(=O)O)cn3C2CC2)CC1
active: Potency [5] 1.12 µM
inactive: max response [1] 21.1% | Potency [6] | Potency [7] | Potency [2] | Potency [3] | Potency [4]

COc1c2occc2c(OC)c2c(=O)cc(C)oc12
inactive: Potency [5] | Potency [6] | Potency [3] | Potency [4]
active: Potency [7] 15.5 µM | Potency [2] 11 µM

C[C@@H]1CN(CCCn2c3ccccc3c3ccccc32)C[C@H](C)N1
active: Potency [1] 31.6 µM | Potency [3] 26.6 µM | Potency [4] 23.7 µM
inactive: Potency [2]

CC(Cc1cccc(C(F)(F)F)c1)NCCOC(=O)c1ccccc1 (stereo not drawn)
inactive: Potency [5] | Potency [6]
active: Potency [7] 0.0069 µM | Potency [2] 19.5 µM

O=C(Nc1ccc(Cl)c(Cl)c1)C1CC1
inactive: Potency [5] | Potency [6] | Potency [7]

CC1=C(C(=O)OC(C)C)C(c2cccc([N+](=O)[O-])c2)C(C(=O)OC2CN(C(c3ccccc3)c3ccccc3)C2)=C(N)N1 (stereo not drawn)
inactive: max response [1] -0.744% | Potency [3] | Potency [4]
active: Potency [7] 9.77 µM | Potency [2] 1.95 µM

C[C@]12CC[C@H]3[C@@H](CCC4=CC(=O)CC[C@@]43C)[C@@H]1CC[C@@H]2C(=O)CO
inactive: Potency [5] | Potency [6] | Potency [7] | Potency [2]

CCOC(=O)n1ccn(C)c1=S
inactive: Potency [5] | Potency [6] | Potency [7] | Potency [2]

CC1(C)O[C@@H]2[C@@H](CO[C@@]3(COS(N)(=O)=O)OC(C)(C)O[C@@H]23)O1
inactive: Potency [5] | Potency [6] | Potency [7] | Potency [2] | Potency [3] | Potency [4]

Clc1ccc2c(c1)CCc1cccnc1C2=C1CCNCC1
inactive: Potency [5]

CCCCC(CC)CN=C(N)NC(N)=NCCCCCCN=C(N)NC(N)=NCC(CC)CCCC (stereo not drawn)
active: Potency [6] 11.2 µM | Potency [7] 0.617 µM | Potency [2] 12.3 µM | Potency [8] 18.3 µM | Potency [3] 0.75 µM | Potency [4] 0.841 µM
inactive: Potency [5]
